# Assay results taken from PubChem BioAssay (NCI).
# The panel holds about 79,000 compounds, 15% with a hit somewhere; the sample as a whole holds those more often. Unmarked numbers belong to inactive results. Activity calls are given as the source filed them. Rule as the data show it: active = growth inhibition above about 70%; inactive = the rest.
# What was measured:
# [1] = NCI Yeast Anticancer Drug Screen. Data for the mlh1 strain (AID 171);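 also: 0% = growth of vehicle-treated control cultures of the same strain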; details: S. cerevisiae mlh1 strain growth inhibition, active compounds read high
# In short: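 Yeast carrying a defined genetic alteration in DNA damage repair or cell cycle control were exposed to test compounds. Growth inhibition was measured relative to vehicle-treated controls.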
# [2] = NCI Yeast Anticancer Drug Screen. Data for the sgs1 strain (AID 173);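 also: 0% = growth of vehicle-only control cultures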; details: S. cerevisiae sgs1 mutant, active compounds read high
# In short: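 Yeast mutant strains carrying defined defects in DNA damage repair or cell cycle control were exposed to test compounds. Growth inhibition was scored against vehicle-treated controls.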
# [3] = NCI Yeast Anticancer Drug Screen. Data for the mlh1 rad18 strain (AID 175); details: S. cerevisiae mlh1 rad18 strain growth inhibition, active compounds read high
# In short: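 Growth inhibition of the yeast strain was measured after compound exposure and expressed relative to vehicle-treated controls. The strain carries defined defects in DNA damage repair.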
# [4] = NCI Yeast Anticancer Drug Screen. Data for the rad18 strain (AID 177); details: S. cerevisiae rad18 mutant growth inhibition, active compounds read high
# In short: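 Yeast carrying a defined DNA damage repair alteration were exposed to compounds. Growth inhibition was expressed relative to vehicle-treated controls.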
# [5] = NCI Yeast Anticancer Drug Screen. Data for the rad52 strain (AID 147);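 also: 0% = growth of vehicle-treated control cultures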; details: S. cerevisiae rad52 mutant growth inhibition, active compounds read high
# In short: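 Yeast strain carrying a DNA damage repair alteration was exposed to test compounds. Growth inhibition was measured relative to vehicle-treated controls.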
# [6] = NCI Yeast Anticancer Drug Screen. Data for the wt1 strain (AID 149);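 also: 0% = growth of vehicle-treated wt1 cultures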; details: S. cerevisiae wt1 strain (SPY 50644) growth inhibition, active compounds read high
# In short: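 wt1 yeast, compound-treated; % growth inhibition vs vehicle control.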
# [7] = NCI Yeast Anticancer Drug Screen. Data for the rad50EPP+ strain (AID 151);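 also: 0% = growth of vehicle-treated control cultures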; details: S. cerevisiae rad50 mutant strain, active compounds read high
# In short: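 Yeast strain carrying rad50 alteration (rad50EPP+) exposed to compounds; growth inhibition measured relative to vehicle-treated controls.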
# [8] = NCI Yeast Anticancer Drug Screen. Data for the rad50 strain (AID 155);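 also: 0% = growth of vehicle-only cultures of the same strain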; details: S. cerevisiae rad50 strain growth inhibition, active compounds read high
# In short: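 Genetically altered yeast (DNA repair pathway); compound treatment; growth inhibition vs vehicle ctrl.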
# [9] = NCI Yeast Anticancer Drug Screen. Data for the mec2-1 strain (AID 157); details: S. cerevisiae mec2-1 strain, active compounds read high
# In short: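 mec2-1 yeast strain, carrying an alteration in DNA damage repair or cell cycle control, was exposed to compounds; growth inhibition was measured relative to vehicle-treated controls.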
# [10] = NCI Yeast Anticancer Drug Screen. Data for the rad14 strain (AID 159);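 also: 0% = growth of vehicle-treated control cultures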; details: S. cerevisiae rad14 strain growth inhibition, active compounds read high
# In short: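 Test compounds were applied to a repair-deficient yeast strain. Its growth was then compared with that of cultures given vehicle alone, and inhibition was expressed relative to those controls.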
# [11] = NCI Yeast Anticancer Drug Screen. Data for the sgs1 mgt1 strain (AID 161);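 also: 0% = growth of cultures given vehicle only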; details: S. cerevisiae sgs1 mgt1 strain, active compounds read high
# In short: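 Yeast cells carrying a defined DNA-repair defect were exposed to test compounds. Growth inhibition was measured relative to vehicle-treated controls.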
# [12] = NCI Yeast Anticancer Drug Screen. Data for the CLN2oe strain (AID 163);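 also: 0% = growth of vehicle-only control cultures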; details: S. cerevisiae CLN2oe strain, active compounds read high
# In short: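 Yeast cells carrying a defined cell-cycle control alteration were exposed to test compounds. Growth inhibition was scored against vehicle-treated control cultures.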
# [13] = NCI Yeast Anticancer Drug Screen. Data for the cln2 rad14 strain (AID 165);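 also: 0% = growth equal to vehicle treated cultures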; details: S. cerevisiae cln2 rad14 strain, active compounds read high
# In short: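 Yeast carrying cln2 and rad14 alterations (cell cycle control and DNA damage repair) were exposed to compounds. Growth inhibition was measured against vehicle-treated controls.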
# [14] = NCI Yeast Anticancer Drug Screen. Data for the bub3 strain (AID 167); details: S. cerevisiae bub3 mutant strain, active compounds read high
# In short: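 Yeast carrying a defined mutation is treated with each compound, and growth is compared with that of vehicle-exposed cells to give inhibition.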
# [15] = NCI Yeast Anticancer Drug Screen. Data for the wt2 strain (AID 169);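 also: 0% = growth of vehicle-treated yeast cultures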; details: S. cerevisiae wt2 strain growth inhibition, active compounds read high
# In short: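 Yeast cells were exposed to test compounds, and growth inhibition was measured relative to vehicle-treated controls.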
# [16] = at 5.0 µM (retest, dose inferred, filed as 0.5)
# [17] = at 50.0 µM (retest, dose inferred, filed as 5.0)
smiles,measurement,setting,value
N#C/C(=C\c1ccccc1)c1ccccc1F,growth inhibition,[1]; at 1.2 µM,-1%
same,growth inhibition,[1]; at 3.7 µM,2%
same,growth inhibition,[1]; at 11.0 µM,0%
same,growth inhibition,[1]; at 33.0 µM,-6%
same,growth inhibition,[1]; at 100.0 µM,10%
same,growth inhibition,[2]; at 1.2 µM,-1%
same,growth inhibition,[2]; at 3.7 µM,-1%
same,growth inhibition,[2]; at 11.0 µM,1%
same,growth inhibition,[2]; at 33.0 µM,1%
same,growth inhibition,[2]; at 100.0 µM,2%
same,growth inhibition,[3]; [16],22%
same,growth inhibition,[3]; [17],96% (active)
same,growth inhibition,[3]; at 50.0 µM,67%
same,growth inhibition,[4]; at 1.2 µM,-2%
same,growth inhibition,[4]; at 3.7 µM,-5%
same,growth inhibition,[4]; at 11.0 µM,-7%
same,growth inhibition,[4]; at 33.0 µM,-14%
same,growth inhibition,[4]; at 100.0 µM,-15%
CC(C)(O)c1ccccc1C(c1ccccc1)c1ccccc1,growth inhibition,[5]; at 1.2 µM,0%
same,growth inhibition,[5]; at 3.7 µM,-3%
same,growth inhibition,[5]; at 11.0 µM,9%
same,growth inhibition,[5]; at 33.0 µM,3%
same,growth inhibition,[5]; at 100.0 µM,8%
same,growth inhibition,[6]; at 1.2 µM,0%
same,growth inhibition,[6]; at 3.7 µM,-1%
same,growth inhibition,[6]; at 11.0 µM,5%
same,growth inhibition,[6]; at 33.0 µM,-3%
same,growth inhibition,[6]; at 100.0 µM,4%
same,growth inhibition,[7]; at 1.2 µM,-5%
same,growth inhibition,[7]; at 3.7 µM,-4%
same,growth inhibition,[7]; at 11.0 µM,5%
same,growth inhibition,[7]; at 33.0 µM,-1%
same,growth inhibition,[7]; at 100.0 µM,4%
same,growth inhibition,[8]; at 1.2 µM,-2%
same,growth inhibition,[8]; at 3.7 µM,3%
same,growth inhibition,[8]; [16],53%
same,growth inhibition,[8]; at 11.0 µM,4%
same,growth inhibition,[8]; at 33.0 µM,6%
same,growth inhibition,[8]; [17],85% (active)
same,growth inhibition,[8]; at 50.0 µM,18.6%
same,growth inhibition,[8]; at 100.0 µM,7%
same,growth inhibition,[9]; at 1.2 µM,-2%
same,growth inhibition,[9]; at 3.7 µM,0%
same,growth inhibition,[9]; [16],-5%
same,growth inhibition,[9]; at 11.0 µM,-2%
same,growth inhibition,[9]; at 33.0 µM,1%
same,growth inhibition,[9]; [17],42%
same,growth inhibition,[9]; at 50.0 µM,9.35%
same,growth inhibition,[9]; at 100.0 µM,5%
same,growth inhibition,[10]; at 1.2 µM,0%
same,growth inhibition,[10]; at 3.7 µM,0%
same,growth inhibition,[10]; at 11.0 µM,0%
same,growth inhibition,[10]; at 33.0 µM,3%
same,growth inhibition,[10]; at 100.0 µM,10%
same,growth inhibition,[11]; [16],25%
same,growth inhibition,[11]; [17],88% (active)
same,growth inhibition,[11]; at 50.0 µM,17%
same,growth inhibition,[12]; at 1.2 µM,1%
same,growth inhibition,[12]; at 3.7 µM,-1%
same,growth inhibition,[12]; at 11.0 µM,3%
same,growth inhibition,[12]; at 33.0 µM,9%
same,growth inhibition,[12]; at 100.0 µM,17%
same,growth inhibition,[13]; [16],17%
same,growth inhibition,[13]; [17],80% (active)
same,growth inhibition,[13]; at 50.0 µM,-1%
same,growth inhibition,[14]; at 1.2 µM,-2%
same,growth inhibition,[14]; at 3.7 µM,-2%
same,growth inhibition,[14]; [16],29%
same,growth inhibition,[14]; at 11.0 µM,-4%
same,growth inhibition,[14]; at 33.0 µM,-2%
same,growth inhibition,[14]; [17],86% (active)
same,growth inhibition,[14]; at 50.0 µM,7.9%
same,growth inhibition,[14]; at 100.0 µM,4%
same,growth inhibition,[15]; at 1.2 µM,-9%
same,growth inhibition,[15]; at 3.7 µM,-10%
same,growth inhibition,[15]; at 11.0 µM,-12%
same,growth inhibition,[15]; at 33.0 µM,-10%
same,growth inhibition,[15]; at 100.0 µM,-17%
same,growth inhibition,[1]; at 1.2 µM,-3%
same,growth inhibition,[1]; at 3.7 µM,-3%
same,growth inhibition,[1]; at 11.0 µM,-2%
same,growth inhibition,[1]; at 33.0 µM,0%
same,growth inhibition,[1]; at 100.0 µM,9%
same,growth inhibition,[2]; at 1.2 µM,-6%
same,growth inhibition,[2]; at 3.7 µM,20%
same,growth inhibition,[2]; at 11.0 µM,-14%
same,growth inhibition,[2]; at 33.0 µM,-5%
same,growth inhibition,[2]; at 100.0 µM,1%
same,growth inhibition,[3]; [16],59%
same,growth inhibition,[3]; [17],92% (active)
same,growth inhibition,[3]; at 50.0 µM,10.9%
same,growth inhibition,[4]; at 1.2 µM,-2%
same,growth inhibition,[4]; at 3.7 µM,1%
same,growth inhibition,[4]; at 11.0 µM,1%
same,growth inhibition,[4]; at 33.0 µM,3%
same,growth inhibition,[4]; at 100.0 µM,15%
COc1ccc(SCc2cc(OC)ccc2OC)cc1,growth inhibition,[5]; at 1.2 µM,0%
same,growth inhibition,[5]; at 3.7 µM,2%
same,growth inhibition,[5]; at 11.0 µM,4%
same,growth inhibition,[5]; at 33.0 µM,3%
same,growth inhibition,[5]; at 100.0 µM,3%
same,growth inhibition,[6]; at 1.2 µM,-4%
same,growth inhibition,[6]; at 3.7 µM,-4%
same,growth inhibition,[6]; at 11.0 µM,-5%
same,growth inhibition,[6]; at 33.0 µM,-6%
same,growth inhibition,[6]; at 100.0 µM,-1%
same,growth inhibition,[7]; at 1.2 µM,15%
same,growth inhibition,[7]; at 3.7 µM,18%
same,growth inhibition,[7]; at 11.0 µM,27%
same,growth inhibition,[7]; at 33.0 µM,30%
same,growth inhibition,[7]; at 100.0 µM,18%
same,growth inhibition,[8]; at 1.2 µM,0%
same,growth inhibition,[8]; at 3.7 µM,1%
same,growth inhibition,[8]; [16],-8%
same,growth inhibition,[8]; at 11.0 µM,2%
same,growth inhibition,[8]; at 33.0 µM,2%
same,growth inhibition,[8]; [17],66%
same,growth inhibition,[8]; at 50.0 µM,60.5%
same,growth inhibition,[8]; at 100.0 µM,3%
same,growth inhibition,[9]; at 1.2 µM,-1%
same,growth inhibition,[9]; at 3.7 µM,-7%
same,growth inhibition,[9]; [16],-26%
same,growth inhibition,[9]; at 11.0 µM,-6%
same,growth inhibition,[9]; at 33.0 µM,-9%
same,growth inhibition,[9]; [17],14%
same,growth inhibition,[9]; at 50.0 µM,13.9%
same,growth inhibition,[9]; at 100.0 µM,-3%
same,growth inhibition,[10]; at 1.2 µM,0%
same,growth inhibition,[10]; at 3.7 µM,-2%
same,growth inhibition,[10]; at 11.0 µM,-3%
same,growth inhibition,[10]; at 33.0 µM,0%
same,growth inhibition,[10]; at 100.0 µM,2%
same,growth inhibition,[11]; [16],-27%
same,growth inhibition,[11]; [17],37%
same,growth inhibition,[11]; at 50.0 µM,67%
same,growth inhibition,[12]; at 1.2 µM,-4%
same,growth inhibition,[12]; at 3.7 µM,-9%
same,growth inhibition,[12]; at 11.0 µM,-6%
same,growth inhibition,[12]; at 33.0 µM,-8%
same,growth inhibition,[12]; at 100.0 µM,-2%
same,growth inhibition,[13]; [16],-25%
same,growth inhibition,[13]; [17],58%
same,growth inhibition,[13]; at 50.0 µM,20.1%
same,growth inhibition,[14]; at 1.2 µM,3%
same,growth inhibition,[14]; at 3.7 µM,13%
same,growth inhibition,[14]; [16],-17%
same,growth inhibition,[14]; at 11.0 µM,24%
same,growth inhibition,[14]; at 33.0 µM,21%
same,growth inhibition,[14]; [17],73% (active)
same,growth inhibition,[14]; at 50.0 µM,61.3%
same,growth inhibition,[14]; at 100.0 µM,14%
same,growth inhibition,[15]; at 1.2 µM,-2%
same,growth inhibition,[15]; at 3.7 µM,0%
same,growth inhibition,[15]; at 11.0 µM,-2%
same,growth inhibition,[15]; at 33.0 µM,0%
same,growth inhibition,[15]; at 100.0 µM,1%
same,growth inhibition,[1]; at 1.2 µM,-2%
same,growth inhibition,[1]; at 3.7 µM,-4%
same,growth inhibition,[1]; at 11.0 µM,0%
same,growth inhibition,[1]; at 33.0 µM,-4%
same,growth inhibition,[1]; at 100.0 µM,0%
same,growth inhibition,[2]; at 1.2 µM,-2%
same,growth inhibition,[2]; at 3.7 µM,-4%
same,growth inhibition,[2]; at 11.0 µM,-2%
same,growth inhibition,[2]; at 33.0 µM,-2%
same,growth inhibition,[2]; at 100.0 µM,0%
same,growth inhibition,[3]; [16],-16%
same,growth inhibition,[3]; [17],67%
same,growth inhibition,[3]; at 50.0 µM,21.3%
same,growth inhibition,[4]; at 1.2 µM,-5%
same,growth inhibition,[4]; at 3.7 µM,-5%
same,growth inhibition,[4]; at 11.0 µM,-3%
same,growth inhibition,[4]; at 33.0 µM,-16%
same,growth inhibition,[4]; at 100.0 µM,-1%
